Most compounds without a hit are left out; they make up all but 7.5% or so of the library.
SMN2 splice up: qHTS Assay for Enhancers of SMN2 Splice Variant Expression; HEK293 SMN2-luciferase splicing reporter, luminescence, 30-36 h; Potency, µM (series often up to 46.1 µM), for inactives: at the highest dose activity change, positive = activation, usual class: activators; 2.8% of 210,000 active; AID 1458, 2008; note: % of control where 0% means no effect; nearly all actives have a fitted effect of over 55% in size
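HEK293 cells carry an SMN2 […]–luciferase reporter in which exon 7 inclusion puts luciferase in frame. Cells were plated 10-12 h before compound addition, then incubated 30-36 h at 37C. ONE-Glo luminescence was read; sodium butyrate at 4.5 mM final served as control.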
NPC1 promoter act: qHTS Assay for NPC1 Promoter Activators; Huh7 NPC1 promoter luciferase reporter, 24 h; 2.4% of 320,000 active; Potency, µM (highest dose often 9.22 µM), without a hit: at the highest dose activation, usual class: activators; note: % of control where 0% means no effect; nearly all actives have a fitted effect of over 60% in size
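In 1536-well qHTS, Huh7 cells harboring an NPC1 promoter–luciferase construct received compound for 24 h; activation was quantified by luminescence following luciferase reagent addition.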
ELG1 genotoxic: qHTS screen for small molecules that induce genotoxicity in human embryonic kidney (HEK293T) cells expressing luciferase-tagged ELG1. Potency, µM (doses to about 46 µM), without a hit: top-dose activity change, positive = activation, usual class: activators. 1.3% of 330,000 active. HEK293T ELG1-luciferase reporter, luminescence, 16 h; note: % of control where 0% means no effect; nearly all actives have a fitted effect of over 60% in size
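After overnight (16 hr) compound treatment at 37 °C, ELG1-luciferase HEK293T cells were lysed with ONE-Glo; luminescence quantified 30 min later at room temperature.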
Rab9 prom act: qHTS Assay for Rab9 Promoter Activators; Huh7 Rab9 promoter-luciferase reporter, luminescence, 24 h; AID 485297, 2010; Potency, µM (series often up to 9.22 µM), without a hit: top-dose activation, negative = inhibition, hits mostly activators; 2.8% of 320,000 active; note: % of control where 0% means no effect; nearly all actives have a fitted effect of over 60% in size
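Huh7 cells stably carrying Rab9 promoter–luciferase reporter, plated 1500 cells/well, compound added after 2 h and incubated 24 h at 37 °C; luciferase luminescence then read after 10 min with detection reagent.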
FLuc modulator: qHTS profiling assay for firefly luciferase inhibitor/activator using purifed enzyme and Km concentrations of substrates (counterscreen for miR-21 project). Luciferin 4-monooxygenase (Photinus pyralis), P08659. purified FLuc, Km substrates, luminescence inhibition. Potency, µM (titrated, usually from 57.5 µM), for the others: at the highest dose activity change, negative = inhibition, usual class: inhibitors. 6.9% of 360,000 active;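 note: plate controls were vehicle for no effect and reference inhibitor for full effect; nearly all actives have a fitted effect of over 55% in size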
Target sequence (P08659 whole entry, looked up): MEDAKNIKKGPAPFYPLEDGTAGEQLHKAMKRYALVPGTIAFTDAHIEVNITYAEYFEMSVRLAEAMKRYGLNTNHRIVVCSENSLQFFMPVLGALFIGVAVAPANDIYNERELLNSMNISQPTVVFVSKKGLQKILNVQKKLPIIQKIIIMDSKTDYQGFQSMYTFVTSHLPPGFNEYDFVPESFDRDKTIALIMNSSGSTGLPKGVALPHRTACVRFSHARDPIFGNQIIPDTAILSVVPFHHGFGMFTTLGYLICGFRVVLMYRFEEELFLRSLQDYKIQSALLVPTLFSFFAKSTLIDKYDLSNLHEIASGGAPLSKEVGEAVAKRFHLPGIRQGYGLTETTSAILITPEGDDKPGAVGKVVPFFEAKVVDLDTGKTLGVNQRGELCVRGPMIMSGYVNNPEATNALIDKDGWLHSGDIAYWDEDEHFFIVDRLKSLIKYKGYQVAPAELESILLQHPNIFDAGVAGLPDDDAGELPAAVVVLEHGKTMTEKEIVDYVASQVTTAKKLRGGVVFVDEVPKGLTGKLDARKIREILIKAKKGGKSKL
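Purified P. pyralis luciferase (10nM final) with 10uM D-luciferin and 10uM ATP (Km levels) in 50mM Tris acetate pH 7.5, 10mM Mg acetate, 0.01% Tween-20, 0.05% BSA; qHTS 6-point titration, ~60 µM downward; luminescence read.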
Numbers without * were called inactive; [ ] = another dose, or the depositor's remark. Calls come from the whole dose curve; as a rule, active = well fitted curve in the direction sought with a large enough effect; inconclusive = small, poorly fitted or top-dose-only effect, or another doubt; inactive = no such curve, though single readings can be large; an effect the other way counts as inactive or inconclusive. Potency is the fitted concentration of half-maximal effect.

How did OCCN1CCN(Cc2cc(Cl)c3cccnc3c2O)CC1 do in these assays?
SMN2 splice up: -46.7%; NPC1 promoter act: -2.7%; ELG1 genotoxic: 10.0%; Rab9 prom act: 6.6%; FLuc modulator: 0.0%

Results for COc1cccc(/C=C/C(=O)OCC(=O)Nc2ccc(Cl)c(S(=O)(=O)N(C)C)c2)c1OC ?
SMN2 splice up: 5.0%; NPC1 promoter act: -0.3%; ELG1 genotoxic: 2.1%; Rab9 prom act: -2.0%; FLuc modulator: 13.5µM*

How did Cc1cccc(/C=C2\Oc3cc(OS(C)(=O)=O)ccc3C2=O)c1 do in these assays?
SMN2 splice up: -12.8%; NPC1 promoter act: 21.9%; ELG1 genotoxic: 8.6%; Rab9 prom act: 16.0%; FLuc modulator: 16.9µM*

What do the screens show for `CC(C)(C)C1CCC(=NNC(=O)C(=O)NCc2ccco2)CC1` (stereo not drawn)?
SMN2 splice up: -3.7%; NPC1 promoter act: 1.6%; ELG1 genotoxic: -1.8%; Rab9 prom act: 0.5%; FLuc modulator: -3.1%

How did CCc1ccc(N(C(=O)CCC(=O)Nc2cc(C)on2)C(C(=O)NC(C)(C)C)c2ccc(OC)cc2)cc1 (stereo not drawn) do in these assays?
NPC1 promoter act: 1.5%; ELG1 genotoxic: -7.5%; Rab9 prom act: -2.0%; FLuc modulator: 23.9µM*

What do the screens show for `COc1ccc(C(=O)Nc2ccc3oc(-c4cccnc4)nc3c2)cc1OC`?
SMN2 splice up: -15.5%; NPC1 promoter act: -1.9%; ELG1 genotoxic: -6.8%; Rab9 prom act: -18.6%; FLuc modulator: 1.2%

Results for CC(=O)Nc1ccc2nc(-c3cccnc3)[nH]c2c1 ?
SMN2 splice up: -11.9%; NPC1 promoter act: 0.3%; ELG1 genotoxic: 2.4%; Rab9 prom act: 12.0%; FLuc modulator: inconclusive

Results for COc1ccc(OC)c(-n2c3c(cc(-c4nc(-c5ccc(Cl)cc5)cs4)c2=O)C(=O)CC(C)(C)C3)c1 ?
SMN2 splice up: -0.7%; FLuc modulator: -2.8%

What do the screens show for `CCc1c(C(=O)Nc2ccc(OC)cc2)[nH]c(C)c1C(C)=O`?
SMN2 splice up: 22.4µM*; NPC1 promoter act: 13.8%; ELG1 genotoxic: 3.2%; Rab9 prom act: 21.3%; FLuc modulator: inconclusive

How did COc1ccc2c(c1)-c1nc(NC(=O)c3cccc(Br)c3)sc1CC2 do in these assays?
SMN2 splice up: -26.3%; FLuc modulator: -13.2%

Results for COC(=O)c1ccc(N2NC(=O)/C(=C/c3cc(OC)c(OC)c(OC)c3)C2=O)cc1 ?
NPC1 promoter act: -0.7%; ELG1 genotoxic: 11.7%; Rab9 prom act: -0.6%[1.84 µM]; FLuc modulator: 19µM*

How did O=C(Nc1ccccc1)C1=C[C@@H](c2ccc(Br)cc2)C[C@@H](OCCCCO)O1 do in these assays?
NPC1 promoter act: 29.2%; ELG1 genotoxic: 17.7%; Rab9 prom act: inconclusive; FLuc modulator: inconclusive

Results for O=C(COC(=O)c1ccc(Br)cc1)Nc1ccccc1Br ?
SMN2 splice up: 14.7%; NPC1 promoter act: -3.3%; ELG1 genotoxic: -2.3%; Rab9 prom act: 4.2%; FLuc modulator: 0.0%

Results for COc1ccc(C2c3[nH]c4ccccc4c3CCN2Cc2ccoc2)c(F)c1 (stereo not drawn) ?
NPC1 promoter act: 4.8%; ELG1 genotoxic: -2.9%; Rab9 prom act: -14.4%; FLuc modulator: 0.7%

How did O=S(=O)(c1ccc2c(c1)OCCO2)N1CCN(c2nc3ccccc3s2)CC1 do in these assays?
SMN2 splice up: -25.8%; NPC1 promoter act: -4.6%; ELG1 genotoxic: -5.3%; Rab9 prom act: 0.3%; FLuc modulator: 0.5%

Results for CCC(C)NC(=O)c1cc2c(Cl)nc3ccc(C)cc3c2s1 (stereo not drawn) ?
SMN2 splice up: 6.2%; FLuc modulator: -8.1%

What do the screens show for `COc1ccc(-c2cc3c(=O)n(CC(=O)Nc4cccc(Cl)c4)nc(C)n3n2)cc1`?
NPC1 promoter act: -5.7%; ELG1 genotoxic: 3.3%[9.26 µM]; Rab9 prom act: -2.1%; FLuc modulator: 0.8%

How did Cc1cccc(C)c1-n1c(C)cc(/C=N/NC(=O)c2ccncc2)c1C do in these assays?
SMN2 splice up: 1.6%; NPC1 promoter act: 0.0%; ELG1 genotoxic: 2.8%; Rab9 prom act: -0.3%; FLuc modulator: -22.7%

What do the screens show for `Cc1ccc(Nc2ncnc3nc[nH]c23)cc1Cl`?
SMN2 splice up: inconclusive; NPC1 promoter act: 3.55µM*; ELG1 genotoxic: 5.8µM*; Rab9 prom act: 3.16µM*; FLuc modulator: inconclusive

How did O=c1oc(/C=C/c2ccccc2)nc2sc3c(c12)CCC3 do in these assays?
SMN2 splice up: 11.2µM*; NPC1 promoter act: 21.4%; ELG1 genotoxic: 14.1µM*; Rab9 prom act: inconclusive; FLuc modulator: 0.953µM*

What do the screens show for `COc1cc(OC)cc(C(=O)Nc2ccc(N3CCN(C(=O)c4cccs4)CC3)cc2)c1`?
NPC1 promoter act: -28.7%; ELG1 genotoxic: -14.2%; Rab9 prom act: -3.8%; FLuc modulator: 3.2%

How did COc1ccc(C(=S)Nc2ccc(N(C)C)cc2)cc1 do in these assays?
SMN2 splice up: 11.2µM*; NPC1 promoter act: 3.16µM*; ELG1 genotoxic: inconclusive; Rab9 prom act: 2.82µM*; FLuc modulator: 1.51µM*

Results for N#CCCN1CCN(C(=S)c2ccc(-c3ccc(Cl)cc3)o2)CC1 ?
SMN2 splice up: -15.7%; NPC1 promoter act: 15.6%; ELG1 genotoxic: inconclusive; Rab9 prom act: 25.0%; FLuc modulator: 21.3µM*

How did COc1ccc(-n2nnc(-c3nsc(NC(=O)c4cccs4)n3)c2C)cc1OC do in these assays?
FLuc modulator: -17.7%

How did COc1ccc(-c2cn3cc(Cl)ccc3n2)cc1OC do in these assays?
SMN2 splice up: 11.2µM*; NPC1 promoter act: 16.2%; ELG1 genotoxic: inconclusive; Rab9 prom act: inconclusive; FLuc modulator: 7.57µM*

How did CCOC(=O)c1sc(NC(=O)/C=C/c2c(F)cccc2Cl)nc1C do in these assays?
SMN2 splice up: 1.3%; NPC1 promoter act: 20.4%; ELG1 genotoxic: -0.1%; Rab9 prom act: 25.4%; FLuc modulator: 0.2%

What do the screens show for `O=c1c2ccccc2nc2oc3ccccc3n12`?
NPC1 promoter act: 1.58µM*; ELG1 genotoxic: 10.3µM*; Rab9 prom act: 1.58µM*; FLuc modulator: 7.57µM*

How did COc1cc2c(cc1CN1CCN(C(=O)c3cc(OC)c(OC)c(OC)c3)CC1)OCO2 do in these assays?
NPC1 promoter act: -3.5%; ELG1 genotoxic: 2.6%; Rab9 prom act: 2.7%; FLuc modulator: 0.0%

Results for Cc1cc(NC2CCCC2)n2nc(C)c(-c3ccccc3)c2n1 ?
NPC1 promoter act: 28.8%; ELG1 genotoxic: inconclusive; Rab9 prom act: inconclusive; FLuc modulator: 19µM*

How did Cc1ccc(/C=N/N2CCN(c3ccccc3)CC2)cc1 do in these assays?
SMN2 splice up: inconclusive; NPC1 promoter act: inconclusive; ELG1 genotoxic: inconclusive; Rab9 prom act: 3.55µM*; FLuc modulator: -19.2%

What do the screens show for `CC(C)(C)C1CCC(C(=O)Nc2nccs2)CC1` (stereo not drawn)?
NPC1 promoter act: inconclusive; ELG1 genotoxic: -0.8%; Rab9 prom act: 27.3%; FLuc modulator: inconclusive

Results for CC(N)CCCC(C)(C)O (stereo not drawn) ?
SMN2 splice up: 0.7%

Bioassay records (PubChem)
